From PubChem BioAssay
PMP22 txn – PMP22 gene transcription modulation | AID 1508649 | Potency, µM (series often up to 57.5 µM), without a hit: top-dose activity change, negative = inhibition, usual class: inhibitors | S16 Pmp22-F2sN Schwann cells, FLuc/NLuc coincidence luminescence, 24 h | 43,000 tested, 2% active; active = clear falling dose curves in both reporters; inconclusive = both reporters move, but less clearly or upward; inactive = either reporter flat; the % is the NLuc reporter signal; note: potency is the fitted concentration of half-maximal effect; % is set by controls: 0 for no effect and ±100 for the full control effect
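Rat S16 Pmp22-F2sN cells, 500-1,000/well in phenol red-free DMEM + 10% FBS, compound-treated 24 h (37C, 5% CO2). Luminescence: FLuc read, Stop&Glo added, NLuc read.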
pS6 MEF inh – inhibitors of mTORC1 signaling in Tsc2-/- p53-/- MEF cells. Tsc2-/- p53-/- MEF, phospho-rpS6 immunofluorescence/PI, 24 h. Potency, µM (highest dose often 38.3 µM), for the others: top-dose activity change, negative = inhibition, most hits filed as inhibitors. 44,000 tested, 0.78% active;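 note: potency is the fitted concentration of half-maximal effect; plate controls were DMSO for no effect and rapamycin for full effect; nearly all actives have a fitted effect of over 50% in size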
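Compounds act on Tsc2-/-, p53-/- fibroblasts carrying an empty vector for 24 h before fixation and dual staining for phospho-S6 and DNA (propidium iodide). Values are percentages of cells above a rapamycin-defined pS6/PI threshold.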
p53null 39C tox – selectivity test: cytotoxicity in p53 null cells, nonpermissive temperature. H1299 p53-null (neo) cells, 39C, ATPlite viability, 24 h. Potency, µM (top dose mostly 46.1 µM), for the others: at the highest dose activity, negative = cell killing, most hits filed as cytotoxic. 55,000 tested, 0.97% active. AID 904;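 note: potency is the fitted concentration of half-maximal effect; 0% = DMSO only and -100% = full killing by 100 µM tamoxifen; nearly all actives have a fitted effect of over 50% in size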
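Luminescent ATP signal reported cell survival after H1299 lines (neo, p53 null; or p53 A138V) received up to 46 uM compound and 24 hr incubation at 39C.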
S16 viability – S16 Schwann cell cytotoxicity; 43,000 tested, 0.48% active; Potency, µM (highest dose often 57.5 µM), for the others: top-dose activity change, negative = cytotoxicity, usual class: cytotoxic; S16 Pmp22-F2sN Schwann cells (luciferase reporters placed in the Pmp22 gene) viability, CellTiter-Glo, 24 h; note: potency is the fitted concentration of half-maximal effect; % is set by controls: 0 for no effect and ±100 for the full control effect; nearly all actives have a fitted effect of over 65% in size
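Rat S16 Schwann reporter line, 24 h treatment with library compounds delivered at 23 nL per well. Cell viability by CellTiter-Glo luminescence.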
p53null 32C kill – p53 null cell cytotoxicity, permissive temperature; H1299-neo p53 null cells, ATP luminescence, 24 h, 32C; Potency, µM (top dose mostly 46.1 µM), without a hit: at the highest dose activity change, negative = cytotoxicity, actives largely listed as cytotoxic; 55,000 tested, 0.62% active;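 note: potency is the fitted concentration of half-maximal effect; 0% = DMSO only and -100% = full killing by 100 µM tamoxifen; nearly all actives have a fitted effect of over 55% in size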
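Cells lacking p53 (H1299-neo) are plated at 600 per well and allowed to settle overnight at 37C. Test compounds (up to 46 uM) are added and held 24 hours at 32C, then ATP is quantified by luminescence.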
SKOV3 invasion – ovarian cancer metastasis inhibition, 3D TME model | AID 1963576 | 46,000 tested, 0.1% active | Potency, µM (series often up to 45.8 µM), without a hit: top-dose activity change, negative = inhibition, hits mostly inhibitors | SKOV3ip1-GFP adhesion/invasion on 3D omental model, fluorescence;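 note: potency is the fitted concentration of half-maximal effect; plate controls were DMSO wells for no effect and tomatine positive control wells for full effect; nearly all actives have a fitted effect of over 65% in size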
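qHTS, 4-pt dose (0.36-46 umol/L); SKOV3ip1-GFP, 1,200 cells/well, no FBS; primary omental fibroblast/mesothelial co-culture 48 h pre-grown; 2 h RT + 16 h 37 C; PBS wash, 4% PFA; GFP count 488/509 nm.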
NLuc sat counter – counter-screen for PMP22 expression modulators: NanoLuc inhibition, saturating substrate. shares compounds with PMP22 txn. Secreted NLuc enzyme (filtered S16 cell medium), Nano-Glo luminescence. Potency, µM (titrated, usually from 57.5 µM), for the others: at the top dose activity change, negative = inhibition, hits mostly inhibitors. 690 tested, 4% active; note: potency is the fitted concentration of half-maximal effect; % is set by controls: 0 for no effect and ±100 for the full control effect
NLuc Km counter – NanoLuc inhibition at Km substrate, PMP22 artifact check; shares compounds with PMP22 txn; secreted NLuc enzyme, coelenterazine luminescence, Km conditions; Potency, µM (doses to about 57.5 µM), for the others: at the top dose activity change, negative = inhibition, most hits filed as inhibitors; 690 tested, 5% active; note: potency is the fitted concentration of half-maximal effect; % is set by controls: 0 for no effect and ±100 for the full control effect
FLuc counter – firefly luciferase enzyme inhibition artifact for PMP22 screen. 690 tested, under 10 active. Potency, µM (top dose mostly 57.5 µM), for the others: at the highest dose activity, negative = inhibition, usual class: inhibitors. shares compounds with PMP22 txn. purified P. pyralis FLuc, luminescence, 10 min; note: % of control where 0% means no effect
Target sequence (P08659 whole entry, looked up): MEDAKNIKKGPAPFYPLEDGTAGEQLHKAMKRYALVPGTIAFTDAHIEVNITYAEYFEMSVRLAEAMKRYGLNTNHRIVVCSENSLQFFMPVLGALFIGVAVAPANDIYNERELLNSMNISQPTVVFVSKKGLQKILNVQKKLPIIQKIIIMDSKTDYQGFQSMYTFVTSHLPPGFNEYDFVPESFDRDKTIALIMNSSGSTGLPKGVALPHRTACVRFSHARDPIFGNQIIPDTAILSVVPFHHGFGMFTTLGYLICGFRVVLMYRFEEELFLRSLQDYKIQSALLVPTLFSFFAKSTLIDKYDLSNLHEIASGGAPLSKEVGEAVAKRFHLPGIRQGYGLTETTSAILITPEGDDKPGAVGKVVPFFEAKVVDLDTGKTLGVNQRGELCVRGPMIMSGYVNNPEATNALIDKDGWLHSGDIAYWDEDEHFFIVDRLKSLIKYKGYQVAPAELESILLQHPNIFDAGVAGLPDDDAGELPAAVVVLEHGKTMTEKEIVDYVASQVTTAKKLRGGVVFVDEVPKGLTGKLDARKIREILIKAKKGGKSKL
S16 viab conf – S16 Schwann cell cytotoxicity, confirmatory. Potency, µM (doses to about 57.5 µM), without a hit: top-dose activity change, negative = viability loss, hits mostly cytotoxic. shares compounds with PMP22 txn. 690 tested, 7% active. AID 1508641. S16 Schwann cells viability, CellTiter-Glo ATP luminescence, 24 h; note: potency is the fitted concentration of half-maximal effect; % is set by controls: 0 for no effect and ±100 for the full control effect
PMP22 txn cnf – PMP22 transcription modulation, confirmatory. 690 tested, 22% active. Potency, µM (titrated, usually from 57.5 µM), for the others: at the highest dose activity change, negative = inhibition, actives largely listed as inhibitors. S16 Schwann cells Pmp22-F2sN, dual luciferase, 24 h. shares compounds with PMP22 txn. AID 1508646; active = clear falling dose curves in both reporters; inconclusive = both reporters move, but less clearly or upward; inactive = either reporter flat; the % is the FLuc reporter signal; note: potency is the fitted concentration of half-maximal effect
Starred values were filed as active, the others as inactive; i = inactive; ? = inconclusive; . = no result given; [ ] = remark or other dose. Hits are enriched below; roughly 3.1% of the tested compounds scored in any of these assays. Unless noted, calls come from the whole dose curve; as a rule, active = well fitted curve in the direction sought with a large enough effect; inconclusive = small, poorly fitted or top-dose-only effect, or another doubt; inactive = no such curve, though single readings can be large; an effect the other way counts as inactive or inconclusive.

SMILES	PMP22 txn	pS6 MEF inh	p53null 39C tox	S16 viability	p53null 32C kill	SKOV3 invasion	NLuc sat counter	NLuc Km counter	FLuc counter	S16 viab conf	PMP22 txn cnf
COc1cc(/C=C(\C#N)c2nc3ccccc3[nH]2)ccc1OCc1ccccc1F	13µM*	3%	-18%	5%	-10%	-10%	?	?	-5%	-2%	?
CCCN(C(=O)c1cc2c(=O)n(CC)c3ccccc3c2s1)c1ccccc1F	7.6µM*	3%	?	6%	-4%	i	-19%	?	3%	-10%	?
COC(=O)c1ccccc1NC(=O)c1oc2ccc3c(c2c1C)C(=O)CC(C)(C)O3	-18%	1%	4%	12%	-6%	i	.	.	.	.	.
CCOc1ccc(S(=O)(=O)Nc2nc3ccccc3nc2Nc2ccc(OC)cc2)cc1	-10%	6%	15%	-1%	9%	-4%	.	.	.	.	.
CCOC(=O)COc1ccc(C)cc1C(=O)c1ccn2nc(-c3ccc(F)cc3)cc2n1	18µM*	-2%	.	24%	.	i	-10%	?	6%	11%	?
Cc1nnc(N2CCC(C(=O)N3CCCCC3)CC2)c2nn(-c3ccc(Cl)cc3)c(C)c12	19µM*	-2%	-5%	?	27%	2%	-6%	5%	-2%	-9%	?
CC(C)Oc1ccc(C(=O)N[C@H](CNC(=O)CN(C)C)Cc2ccc(-c3cn4cccc([C@H](C)O)c4n3)cc2)cc1Cl	.	.	.	.	.	-13%	.	.	.	.	.
Cc1noc(/C=C/c2ccco2)c1S(=O)(=O)N1CCC(C(=O)Nc2ccc(F)c(Cl)c2)CC1	12µM*	-11%	15%	?	23%	i	-11%	2%	3%	-7%	-29%
Cc1nn(-c2ccccc2)c2c1N(CCCC(=O)NCc1ccccc1)C(=O)CS2	?	-4%	0%	?	8%	i	.	.	.	.	.
COc1cc(Cl)c(C)cc1NC(=O)c1cnc(N2CCCCC2)c2ccccc12	-34%	-2%	3%	-26%	?	4%	.	.	.	.	.
Cc1ccc(Nc2cc(C(=O)NC3CCCC3)c3ccccc3n2)cc1C	2.8µM*	-13%	-15%	-8%	-2%	-11%	2%	1%	?	9%	-11%
C=CC[N+]1([C@H]2C[C@H]3[C@@H]4CC[C@H]5C[C@H](O)[C@@H](N6CCOCC6)C[C@]5(C)[C@@H]4CC[C@]3(C)[C@H]2OC(C)=O)CCCC1	.	.	.	.	.	-14%	.	.	.	.	.
COc1cccc(NS(=O)(=O)c2cc(-c3cnc(C4CC4)o3)ccc2C)c1	8.5µM*	-10%	?	?	-13%	i	?	15µM*	7%	-7%	2.9µM*
COc1ccc(Cl)cc1NC(=O)CSc1nc2ccccc2nc1N1CCCCC1	13µM*	-1%	-9%	8%	-7%	4%	-9%	9%	-4%	-9%	-33%
CNC(=O)c1c(-c2ccc(F)cc2)oc2cc(N(CCO)S(C)(=O)=O)c(C3CC3)cc12	.	.	.	.	.	-1%	.	.	.	.	.
CCc1ccccc1NC(=O)Cn1nc(CC)n2c(cc3sccc32)c1=O	-42%	-5%	1%	5%	-4%	12%	-7%	-7%	10%	9%	?
Cc1ccc(CNC(=O)c2c[nH]n3c(=O)c(Cc4ccc(Cl)cc4)c(C)nc23)cc1	-24%	-19%	?	-12%	?	i	.	.	.	.	.
CC(C)OCCCNC(=O)CSc1c2c(nc3ccc(Cl)cc13)CCCC2	12µM*	-10%	85%	?	4%	?	-10%	5%	2%	?	19µM*
Cc1ccc(NS(=O)(=O)c2ccc3[nH]c4c(c3c2)CCCC4)cc1N(C)C	17µM*	-17%	-16%	?	17%	-20%	2%	-20%	1%	7%	?
C#C[C@]1(O)CC[C@@H]2[C@@H]3CCC4=CC(=O)CC[C@@H]4[C@H]3CC[C@@]21CC	.	.	.	.	.	-3%	.	.	.	.	.
N#Cc1c(O)c2c(-c3ccc(-c4ccccc4O)cc3)csc2[nH]c1=O	.	.	.	.	.	-12%	.	.	.	.	.
COC(=O)c1ccc(NC(=O)CSc2nc(=O)n(Cc3ccco3)c3c2CCC3)cc1	8.3µM*	-8%	16%	-11%	8%	-6%	?	?	-14%	-1%	-44%
COc1cc(-c2noc(-c3ccc(NCc4ccco4)c([N+](=O)[O-])c3)n2)cc(OC)c1OC	3.2µM*	0%	-9%	4%	1%	11%	?	?	-1%	-12%	?
CCc1ccccc1NC(=O)CSc1ncc(S(=O)(=O)c2ccccc2)c(N)n1	-18%	-4%	1%	18%	-14%	9%	.	.	.	.	.
Cc1c(C(=O)Nc2ccc(F)cc2)oc2ccc(S(=O)(=O)N3CCCCCC3)cc12	15µM*	-5%	24%	-28%	6%	-16%	-10%	-19%	1%	-8%	-35%
CO[C@H]1C=CO[C@@]2(C)Oc3c(C)c(O)c4c(O)c(c(C=NN5CCN(C)CC5)c(O)c4c3C2=O)NC(=O)C(C)=CC=C[C@H](C)[C@H](O)[C@@H](C)[C@@H](O)[C@@H](C)[C@H](OC(C)=O)[C@H]1C	.	.	.	.	.	-6%[15.1 µM]	.	.	.	.	.
